Screens: PubChem, Paczesny and Yang Labs, IUPUI and University of Michigan
Many of the other results were omitted from the sample, so hits are more common in it than they were.
ST2 inh – inhibitors of human ST2 (IL1RL1) binding to IL-33. AlphaLISA ST2-Fc/biotin-IL-33 interaction, 1 h. inhibition, % for hits at 17 µM. 78,000 tested, 2.3% active. AID 1259354; in the data active = inhibition above about 30%
Target sequence (Q01638 whole entry, looked up): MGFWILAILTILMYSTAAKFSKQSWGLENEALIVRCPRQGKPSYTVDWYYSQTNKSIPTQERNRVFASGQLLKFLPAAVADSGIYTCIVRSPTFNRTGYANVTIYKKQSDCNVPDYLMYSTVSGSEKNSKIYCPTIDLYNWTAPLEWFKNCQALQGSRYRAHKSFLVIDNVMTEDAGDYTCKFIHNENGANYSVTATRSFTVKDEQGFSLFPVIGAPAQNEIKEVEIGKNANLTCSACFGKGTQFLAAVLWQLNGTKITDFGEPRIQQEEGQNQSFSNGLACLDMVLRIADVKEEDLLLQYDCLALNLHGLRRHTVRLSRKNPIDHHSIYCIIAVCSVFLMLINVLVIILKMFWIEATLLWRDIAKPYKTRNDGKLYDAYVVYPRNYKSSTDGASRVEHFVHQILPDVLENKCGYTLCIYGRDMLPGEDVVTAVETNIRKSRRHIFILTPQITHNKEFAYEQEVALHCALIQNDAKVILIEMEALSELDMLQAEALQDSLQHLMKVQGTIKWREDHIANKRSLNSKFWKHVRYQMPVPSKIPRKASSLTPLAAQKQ
Starred values were filed as active, the others as inactive; i = inactive; ! = repeats disagree.

SMILES	ST2 inh
Cc1ccc(S(=O)(=O)N=C2C=C(Nc3cccc(C(=O)O)c3)C(=O)c3ccccc32)cc1	53%*
CC1=C(C#N)c2nc(N)c(C#N)c(C)c2/C1=C\c1ccc(O)cc1	i
O=c1ccc2ccc(OCc3ccc(F)cc3)cc2o1	i
O=C(CCCn1c(=O)[nH]c2ccsc2c1=O)NCc1ccc(Cl)cc1	i
O=C(c1ccco1)N1CCN(Cc2cccn2-c2ncccn2)CC1	i
COc1ccc(Br)cc1/C=C1/SC(N2CCOCC2)=NC1=O	i
O=C1C(NC2CCCCC2)=C(N2CCOCC2)C(=O)c2ccccc21	73%*
Cc1nnsc1CN1CCCN(CC2CC2)C(C(C)C)C1 (stereo not given)	i
O=C(Nc1ccc(Br)cc1)c1ccc(Cl)cc1Cl	i
N#C/C(=C\c1ccc(-c2ccc3c(c2)C(=O)NC3=O)o1)c1nc2ncc(Br)cc2[nH]1	33%*
Cc1ccc2c(c1)N(CCCC(=O)O)C(=O)CO2	i
c1ccc(COc2ccc(CN3CCN(c4ncccn4)CC3)cc2)cc1	i
O=C1NC(=Nc2ccccc2)S/C1=C/c1ccccn1	i
CCc1ccc2cc(-c3ccc(Cl)cc3)cn2c1	i
O=C1C(c2ccccc2)N=C2c3ccccc3N=C(SCc3cc(=O)n4ccccc4n3)N12 (stereo not given)	i
COC(=O)C1C(=O)C2=C(CC1C)NC(C)=C(C(=O)OC1CCCCC1)C2c1ccc(C)cc1 (stereo not given)	i
COc1ccc(NC(=O)C(c2ccccc2)c2ccccc2)cc1	i
O=c1[nH]c2c(s1)C1c3cc([N+](=O)[O-])ccc3OCC1CS2 (stereo not given)	i
COCCCNc1nc2c(c(=O)n(C)c(=O)n2C)n1Cc1c(Cl)cccc1Cl	i
COc1ccc2cc3cc(C(=O)NCCCN4CCCCCC4)oc3nc2c1	31%*!
N#Cc1c(N)n(-c2cccc(F)c2)c2nc3ccccc3nc12	i
CCCOC(=O)c1ccc(NS(=O)(=O)c2cccc3nsnc23)cc1	i
CC(=O)[C@]1(O)Cc2c(O)c3c(c(O)c2[C@@H](O[C@H]2C[C@H](N)[C@H](O)[C@H](C)O2)C1)C(=O)c1ccccc1C3=O	34%*
CCc1ccc(N2N=C(C)/C(=C/c3ccc(N(C)C)cc3)C2=O)cc1	42%*
CCOc1ccc2c(c1)C(NCCN1CCOCC1)CC(C)(C)O2 (stereo not given)	i
SMILES	ST2 inh
CCc1cn[nH]c1C1CCCN(C(=O)CCn2c(=O)[nH]c3ccccc32)C1 (stereo not given)	i
CCOC(=O)c1ccc(NS(=O)(=O)c2ccc3[nH]c(=O)sc3c2)cc1	i
O=C(O)C1CC=CC[C@@H]1Cc1ccccc1 (stereo not given in full)	i
Cc1ccc(S(=O)(=O)Cc2noc([C@@H]3C[C@@H](O)CN3Cc3c[nH]c4ccccc34)n2)cc1	i
COc1cccc(NC(=O)/C(C#N)=C\c2cn(Cc3ccc(F)cc3)c3ccccc23)c1	i
COc1cccc2c1OCC(C1CC(=O)Nc3[nH]ncc31)=C2 (stereo not given)	i
COc1ccc(-c2ccc3c(c2)C(=O)N2CC[C@H](NC(=O)CCC(=O)O)[C@H]2C(=O)N3)cc1	46%*
CCOC=NC1=C(C#N)C(c2ccccc2)C2=C(CC(C)(C)CC2=O)O1 (stereo not given)	59%*
O=C(Nc1c[nH]c(=O)[nH]c1=O)c1ccc(N2C(=O)C3C4C=CC(C4)C3C2=O)cc1 (stereo not given)	i
CCOC(=O)Oc1ccc2c(c1)oc(=O)c1ccccc12	i
COc1ccc(/C=C2\CCC/C(=C\c3ccc(OC)c(OC)c3)C2=O)cc1OC	30%*
O=C(Nc1cccc(-n2cccn2)c1)C1CCCN(Cc2cc3ccccc3o2)C1 (stereo not given)	i
CC1=C(C(=O)Nc2cc(C)ccn2)C(c2ccsc2)C2=C(CCCC2=O)N1 (stereo not given)	i
Nc1ccc(Cl)c2c1C(=O)c1ccccc1C2=O	42%*
Cc1ccc(/C=C(\C#N)c2nc3ccc(C)cc3[nH]2)cc1	32%*
COCCOc1cc(C)c2c(c1C)C[C@H]([C@H](C)C(=O)N1CCSCC1)CC2	i
COCc1nc(N[C@@H](C)c2ncccc2C)c2cnn(C)c2n1	i
Cc1c(NS(=O)(=O)c2ccc3c(c2)C(=O)c2ccccc2-3)c(=O)n(-c2ccccc2)n1C	i
COc1ccc(-c2cc(-c3ccccc3)nc(=O)[nH]2)cc1	i
Cc1cc(C)n(-c2nc3ccccc3[nH]c2=O)n1	46%*
O=C(NC[C@H]1O[C@@H](CO)[C@@H](O)[C@H]1N1CCN(c2cccc(C(F)(F)F)c2)CC1)c1cccc(F)c1	i
CN(Cc1ccco1)C(=O)CN1C(=O)/C(=C\c2ccc(C(F)(F)F)cc2)Sc2ccccc21	31%*
COc1cccc(-n2c(=O)c3sccc3n(Cc3ccccc3C#N)c2=O)c1	i
CN1CCN(C(=O)CN2C(=O)S/C(=C\c3ccc(Cl)cc3)C2=O)CC1	i
COc1cccc(N2CC(NC(=O)C3CCCCC3)CC2=O)c1 (stereo not given)	i
SMILES	ST2 inh
OCc1ccccc1-n1ncc2cccnc21	i
Cc1cccnc1N1CCN(Cc2ccc(S(C)(=O)=O)cc2)CC1	i
CC(O)c1nc2ccccc2n1Cc1ccccc1 (stereo not given)	36%*
COC(=O)c1c(NC(=O)C2CCCCC2)sc(C)c1C	i
CC12COc3ccccc3C1c1sc(=O)[nH]c1SC2 (stereo not given)	32%*
COc1ccc(Cl)cc1NC(=O)CSc1n[nH]c(C)c1[N+](=O)[O-]	i
CSc1cccc(NS(=O)(=O)c2ccc(Cl)s2)c1	i
Cc1sc2nc3c(C(=O)N4CCN(c5ccc(Cl)cc5)CC4)cccn3c(=O)c2c1C	i
Clc1ccc(CN2CCN(c3ccccn3)CC2)cc1Cl	i
CC1CCC(NC(=O)c2ccc(Cn3c(=O)[nH]c4ccsc4c3=O)cc2)CC1 (stereo not given)	i
CCC(=O)Nc1c(C(=O)Nc2ccccc2F)oc2ccccc12	i
CCc1nnsc1C(=O)N1C[C@H]2CC=CC[C@H]2C1	i
Cc1c(CCCN)c2ccccc2n1-c1ccccc1	34%*
COc1ccc(N2CCCS2(=O)=O)cc1NC(=O)COc1ccccc1F	i
O=C(CC1C(=O)NCCN1Cc1ccoc1)NCCC1=CCCCC1 (stereo not given)	i
Cc1ccc(-n2c(=O)c3c(C)c(C)sc3n(CC(=O)NCc3ccco3)c2=O)cc1C	i
COC(=O)c1cc(C[C@H]2CNCC[C@H]2CC(=O)O)no1	77%*
Cn1cc(Cc2nc(C3CC3)n[nH]2)c2ccccc21	i
CCOC(=O)c1nn(CCC(C)C)c2c1CN(C(=O)CCc1nc3ccccc3[nH]1)CC2	i
O=C1OC(c2cccc([N+](=O)[O-])c2)=N/C1=C\c1cccc(I)c1	i
O=C1CCCC2=C1C(c1ccc([N+](=O)[O-])cc1)c1c(nc(SCc3ccccc3F)[nH]c1=O)N2 (stereo not given)	i
Cc1nc2ccccc2nc1-c1ccc([N+](=O)[O-])cc1	i
COc1cc(C=O)cc(Cl)c1OCc1ccc(Br)cc1	i
N#C/C(=C\c1ccc2c(c1)OCO2)c1nc2ccccc2[nH]1	i
O=C(NC1CCCCC1NC(=O)c1ccccc1Cl)c1ccccc1Cl (stereo not given)	i
Cc1cccc(OCC(=O)Nc2ccc(S(=O)(=O)N3CCCCC3C)cc2)c1 (stereo not given)	i
COCCCNC(=O)c1cc2cc3cc(OC)ccc3nc2s1	i
Cc1ccc(-c2nc3cc(Cl)ccc3o2)cc1NC(=O)c1ccco1	i
